# Screening results (PubChem)
# APOBEC3A inh = blocks human APOBEC3A ssDNA deamination | recombinant A3A, FAM/TAMRA ssDNA deamination fluorescence | P31941 | hit rate 0.41% among 330,000 | inhibition, % at 20 µM;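 active means at least 40% inhibition at 20 µM here, with at most 30% in a related deaminase screen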;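 further: plate controls were A3A with DMSO for no effect and wells lacking A3A enzyme for full effect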
# Target sequence (P31941 whole entry, looked up): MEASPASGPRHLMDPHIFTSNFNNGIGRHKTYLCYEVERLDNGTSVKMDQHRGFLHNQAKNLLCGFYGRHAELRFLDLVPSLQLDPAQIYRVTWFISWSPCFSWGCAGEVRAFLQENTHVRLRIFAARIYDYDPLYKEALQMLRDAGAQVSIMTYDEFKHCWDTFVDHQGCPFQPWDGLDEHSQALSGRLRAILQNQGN
# APOBEC3G inh = inhibitors of human APOBEC3G DNA deaminase; recombinant A3G, ssDNA deamination FAM/TAMRA fluorescence; hit rate 0.28% among 330,000; Q9HC16; inhibition, % at 20 µM;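 active means inhibition of at least 40% at 20 µM, with no more than 30% in the related APOBEC3A deaminase screen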;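 further: plate controls were DMSO wells with A3G for no effect and wells lacking A3G enzyme for full effect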
# PfM18AAP inh = blocks P. falciparum M18 aspartyl aminopeptidase | recombinant PfM18AAP, H-Glu-NHMec fluorogenic cleavage | inhibition, % at 7.35 µM | hit rate 1.2% among 290,000 | AID 1822;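 active means inhibition above the campaign mean inhibition over all tested compounds plus 3 SD, cut at about 28% in these data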;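 further: 0% = plate median of test compound wells and 100% = 2 mM ZnCl2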
# NRP1-CendR mod = alters CendR peptide binding to human NRP-1; inhibition, % at 25 µM; O14786; hit rate 0.85% among 360,000; FAM-RPARPAR peptide binding to NRP-1, fluorescence polarization;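 active means inhibition or corrected inhibition above about 18%, plus a signal ratio from 0.5 to 1.5, limit read from the data, passing the limit was not always enough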
# ALR inh = human ALR oxidase inhibition via reduced H2O2 | P55789 | purified ALR, DTT oxidation, H2O2 HRP-luminol luminescence | inhibition, % (test concentration not listed) | hit rate 3.8% among 290,000 | AID 485317;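 active means mean replicate inhibition above about 79%, with every replicate also reaching it, limit read from the data; inconclusive means only one of the two criteria met; inactive means mean below limit and not every replicate reaching it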
# Target sequence (P55789 whole entry, looked up): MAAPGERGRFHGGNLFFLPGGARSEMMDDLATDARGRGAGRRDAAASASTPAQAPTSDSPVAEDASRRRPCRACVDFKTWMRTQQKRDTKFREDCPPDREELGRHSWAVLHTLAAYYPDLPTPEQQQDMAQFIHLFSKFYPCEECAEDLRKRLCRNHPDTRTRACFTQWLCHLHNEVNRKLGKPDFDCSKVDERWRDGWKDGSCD
# Yeast superoxide = caloric restriction mimetics inhibiting age-related superoxide in yeast | AID 2690 | hit rate 0.18% among 330,000 | S. cerevisiae aged cells, superoxide DHE fluorescence; hits give low values | superoxide response (% of plate mean), % at 10 µM;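 active means superoxide response under a set limit, about three screen SD below normal, cut at about 65% in these data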;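 further: yeast aged for seven days with compound at 30 °C before DHE staining; 100% = average MFI of all compound-treated wells on the plate with controls excluded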
# * hit, by the source's call; u = inconclusive; x = no result shown. The list is not random: actives were taken first. Their share in the collection is about 5.2%.
SMILES,APOBEC3A inh,APOBEC3G inh,PfM18AAP inh,NRP1-CendR mod,ALR inh,Yeast superoxide
Cc1cccc(N(Cc2cc(=O)[nH]c3ccccc23)C(=O)CCl)c1,0,4,6,-9,-5,107
O=C(CCN1C(=O)/C(=C/c2ccccc2Cl)SC1=S)NCCCN1CCOCC1,0,1,24,8,-10,105
CC(=O)c1cc(-c2ccccc2)n(CC(=O)NCc2cccs2)c1C,-3,-4,-3,-6,-5,96
CN(C)C(=O)c1ccc(NC(=O)CSc2nc3ccccc3[nH]2)cc1,6,-3,3,-3,35,98
Nc1nonc1C(=O)NCCNCc1ccccc1OCc1ccc(F)cc1,2,-5,-4,-9,-2,110
Cc1ccc2[nH]c(=O)c(CN(c3cccc(C)c3C)S(=O)(=O)c3ccccc3)cc2c1,-4,-8,10,17,-2,84
Cc1nc2c(C(=O)NCc3ccccc3Cl)c[nH]n2c(=O)c1Cl,-3,-6,0,-7,x,102
Cc1ccc(SCC(=O)OCC(=O)N(C)C2CCS(=O)(=O)C2)cc1C (stereo not drawn),-5,-8,x,51*,x,128
O=C1c2cc(CO)cc(O)c2C(=O)c2c(O[C@@H]3OC(CO)[C@@H](O)[C@@H](O)[C@@H]3O)cccc21 (stereo partly drawn),2,-4,x,-5,-15,168
O=C(NC1CCCC1)c1ccc(CSc2nc3ccncc3n2Cc2ccc(F)cc2)cc1,4,3,-11,1,99*,100
COCCCNC(=S)Nc1ccc(C)cc1,-4,-1,1,0,37,92
CCOC(=O)CSC1=NC(=O)/C(=C/c2ccc(OC)cc2)S1,-3,-4,21,-65,99*,93
CCOc1ccc(NC(=O)CSc2nccn2C)cc1,-2,-6,2,-6,99*,95
O=[N+]([O-])c1ccc(CSc2ncnc3ccccc23)cc1,-2,-4,0,8,99*,110
CCN(CC)c1ccc(NC(=O)COC(=O)c2ccc3ccccc3n2)cc1,-7,-7,4,-4,99*,109
O=C(NCc1cccs1)C(=O)NCC(c1ccco1)N1CCN(c2ccccc2)CC1 (stereo not drawn),-5,-6,-4,3,98*,102
O=C(CCS(=O)(=O)c1ccccc1)N(CCCN1CCOCC1)c1nc2ccccc2s1,-1,3,x,1,98*,107
Cc1ccccc1CS(=O)(=O)CCC(=O)NCCCN1CCN(c2ccccc2F)CC1,4,-3,-16,3,8,100
COc1ccc(CCNC(=O)CSc2ccc(NC(C)=O)cc2)cc1OC,-5,-10,8,4,98*,98
Nc1ccc(C(=O)N/N=C/c2ccc(N3CCOCC3)s2)cc1,-3,-1,x,-3,x,106
Cn1sc(NC(=O)c2ccccc2Cl)nc1=O,-5,-11,-4,1,68,103
Cc1ccc(C(=O)N/C(=C\c2ccccc2F)c2nc(=S)[nH][nH]2)cc1,-1,-5,5,-15,98*,98
Cc1ccc(NC(=O)CSc2nc(=O)cc(N)n2CCc2ccccc2)cc1,-2,-4,-1,-6,99*,116
CCOc1ccccc1NC(C)C(=O)NC(=O)NC1CCCCC1 (stereo not drawn),-1,-4,x,7,88*,103
Cc1ccc(-n2c(N)cc(=O)nc2SCC(=O)N2CCN(c3ccccc3)CC2)cc1C,1,-2,1,-8,68,97
SMILES,APOBEC3A inh,APOBEC3G inh,PfM18AAP inh,NRP1-CendR mod,ALR inh,Yeast superoxide
COc1ccc(/C=N/Nc2cc(C)nc(N3CCOCC3)n2)c(OC)c1,-3,-8,2,5,1,87
Fc1ccc(COc2ccccc2C(=S)N2CCCC2)cc1,3,23,19,3,-5,93
O=C(NC(=S)Nc1ccccc1N1CCCCC1)c1ccco1,-1,-5,1,6,18,96
O=C(NCC(=O)N1CCN(c2ccc([N+](=O)[O-])cc2)CC1)c1ccco1,-2,-2,x,-10,-3,102
C/C(=N\Nc1ccccn1)c1ccc(OC(F)F)cc1,-1,-4,-1,10,89*,92
COc1ccc(-n2c(SCC(=O)Nc3ccc(NC(C)=O)cc3)nc3ccccc3c2=O)cc1,-2,-8,-6,-6,x,106
COc1ccc(-c2cc(C(=O)OCC(=O)NC(C)(C)C)c3ccccc3n2)cc1,-1,-2,9,-7,1,122
CC(C)(O)C#Cc1ccc(CNC[C@H]2O[C@@H](n3cnc4c(N)ncnc43)[C@H](O)[C@@H]2O)s1,1,2,x,-15,x,83
